Several values for one entry are separate records, joined by “and”; a condition that tells them apart may be missing. Equal values may be shown once. Inconclusive results are not listed. Where a call stands in place of a potency, no number is given. Where a structure was tested more than once in an assay, its records may differ in their call. Activity calls are given as the source filed them. Unless noted, calls follow the shape of the full dose curve.
Experiments:
[1] = Nuclear factor erythroid 2-related factor 2/antioxidant responsive element (Nrf2/ARE) small molecule agonists: qHTS cell viability counter screen in human keratinocytes (AID 1919968; active = well fitted cell-killing curve with a large enough effect in the repeat runs; also: nearly all actives have a fitted effect of over 55% in size; also: potency is read from the fitted curve at half-maximal effect)
Outline: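 Seed 1,500 KeratinoSens cells per well, then incubate 5 h at 37 C/5% CO2. Add compounds in DMSO and incubate 23 h. Add CellTiter-Fluor, wait 1 h and read fluorescence.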

[2] = Nuclear factor erythroid 2-related factor 2/antioxidant responsive element (Nrf2/ARE) small molecule agonists: luciferase reporter gene qHTS assay in human keratinocytes (AID 1919969); also: nearly all actives have a fitted effect of over 35% in size; also: potency is read from the fitted curve at half-maximal effect
[3] = target: Gonadotropin-releasing hormone receptor (Homo sapiens) (UniProt P30968); experiment: Human gonadotropin-releasing hormone receptor (GnRHR) small molecule agonists, calcium flux assay in GnRHR-HEK293 cells (AID 1920063); also: nearly all actives have a fitted effect of over 35% in size; also: potency is read from the fitted curve at half-maximal effect
Outline: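 Cells: HEK293 stably expressing human GnRHR. Steps: overnight (18 h) culture, 1 h calcium dye loading at 37 C, compound addition, kinetic fluorescence read at 480/540 nm. Each compound tested at 15 concentrations in triplicate.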

[4] = p53 small molecule agonists, cell-based qHTS assay with human liver microsomes: qHTS cell viability counter screen (AID 1963579); also: nearly all actives have a fitted effect of over 45% in size; also: potency is read from the fitted curve at half-maximal effect
Outline: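 In this multiplexed counter screen, the reporter plates were subsequently treated with CellTiter-Glo so that cell viability, reflected by luminescence, could be recorded for p53RE-bla cells dosed 16 h with compounds under microsomal activation (HLM and NADPH).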

[5] = p53 small molecule agonists, cell-based qHTS assay with rat liver microsomes: qHTS cell viability counter screen (AID 1963580); also: nearly all actives have a fitted effect of over 45% in size; also: potency is read from the fitted curve at half-maximal effect
Outline: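 HCT-116 p53RE-bla, 4,000 cells/well, 5 h pre-incubation; cpd + rat liver microsomes 0.5 mg/mL + NADPH 0.5 mg/mL (final); 16 h, 37 C; CellTiter-Glo, 30 min RT; luminescence.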

[6] = p53 small molecule agonists, cell-based qHTS assay: qHTS cell viability counter screen (AID 1963581); also: nearly all actives have a fitted effect of over 45% in size
Outline: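 Cells: HCT-116 with p53 response element-driven beta-lactamase. Treatment: 16 h, 37 C, compounds in DMSO. Read: CellTiter-Glo luminescence after 30 min RT.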

[7] = target: 5-hydroxytryptamine receptor 2A (Homo sapiens) (UniProt P28223); experiment: 5-hydroxytryptamine receptor 2A (HTR2A) small molecule antagonists, cell-based qHTS assay (AID 1963586); also: nearly all actives have a fitted effect of over 45% in size
Outline: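 Antagonist-mode intracellular calcium assay: DOI (4 nM) added after 5 min compound pre-incubation at room temperature to dye-loaded HTR2A-CHO cells. Fluorescence followed for 3 min, sampled every second.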

[8] = target: 5-hydroxytryptamine receptor 2A (Homo sapiens) (UniProt P28223); experiment: 5-hydroxytryptamine receptor 2A (HTR2A) small molecule agonists, cell-based qHTS assay (AID 1963587); also: nearly all actives have a fitted effect of over 30% in size; also: potency is read from the fitted curve at half-maximal effect
Outline: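 Kinetic calcium-flux fluorescence (2 min, 1 sec intervals) after compound addition in agonist mode. HTR2A-CHO cells were cultured 18 h, then dye-loaded 1 h at 37 C.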

[9] = target: Muscarinic acetylcholine receptor M1 (Homo sapiens) (UniProt P11229); experiment: Cholinergic receptor muscarinic 1 (CHRM1) small molecule agonists, cell-based qHTS assay (AID 1963589); also: nearly all actives have a fitted effect of over 35% in size; also: potency is read from the fitted curve at half-maximal effect
Outline: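 Agonist-mode qHTS in CHO cells stably carrying human muscarinic M1. Intracellular calcium is tracked by fluorescence every second after compound transfer; each compound runs at 15 concentrations in three independent runs.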

[10] = cAMP Responsive Elements (CRE) small molecule agonists, cell-based qHTS assay (AID 1963590)
Outline: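 Agonist mode qHTS in CRE-bla HEK 293T cells: compounds dosed from DMSO for 3 h at 37 C/5% CO2, followed by LiveBLAzer B/G FRET substrate for 2 h at room temperature.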

[11] = cAMP Responsive Elements (CRE) small molecule antagonists, cell-based qHTS assay (AID 1963591; active = well fitted inhibition curve with a large enough effect in the signal ratio in the repeat runs, not every such curve was filed as active; the % refers to the signal ratio)
Outline: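 Antagonist mode: test compounds are co-incubated with the adenylyl cyclase activator NKH477 (0.25 uM final) on CRE-bla HEK293T cells for 3 h at 37 °C, followed by LiveBLAzer substrate loading.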

[12] = target: Beta-2 adrenergic receptor (Homo sapiens) (UniProt P07550); experiment: Adrenergic beta2 receptor (ADRB2) small molecule antagonists, cell-based qHTS assay (AID 1963592); also: nearly all actives have a fitted effect of over 50% in size; also: potency is read from the fitted curve at half-maximal effect
Outline: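 Cells (CHO, stable ADRB2 overexpression) incubated 18-20hr at 37C; compounds added from DMSO; agonist mix (1nM isoproterenol, 100uM IBMX, 25uM Ro-20-1724) added; 0.5hr RT; d2-cAMP and anti-cAMP-cryptate added; 1hr RT; 665/615 nm read.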

[13] = target: Beta-2 adrenergic receptor (Homo sapiens) (UniProt P07550); experiment: Adrenergic beta2 receptor (ADRB2) small molecule agonists, cell-based qHTS assay (AID 1963593);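 also: CHO cells stably overexpressing human ADRB2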
Outline: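 CHO cells stably over-expressing ADRB2 were plated overnight at 37C, then dosed with compounds plus a stimulation mix containing 100uM IBMX and 25uM Ro-20-1724 for 0.5hr at room temperature. cAMP was measured by HTRF competition, 1hr.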

[14] = target: D(2) dopamine receptor (Homo sapiens) (UniProt P14416); experiment: Dopamine D2 receptor (DRD2) small molecule agonists, cell-based qHTS assay (AID 1963594); also: nearly all actives have a fitted effect of over 35% in size
Outline: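 cAMP accumulation in DRD2-HEK293 cells measured by HTRF after 1 h detection; compounds added 10 min before NKH477 (200nM […]) forskolin-analogue stimulation, 30 min at room temperature, with Ro20-1724 present at 0.1 mM final.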

[15] = target: D(2) dopamine receptor (Homo sapiens) (UniProt P14416); experiment: Dopamine D2 receptor (DRD2) small molecule antagonists, cell-based qHTS assay (AID 1963595; active = well fitted inhibition curve with a large enough effect in the signal ratio in the repeat runs, with a control signal flat; the % refers to the signal ratio)
Outline: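 Antagonism was scored as restored cAMP in HEK293-DRD2 cells. These cells were stimulated with 200 nM NKH477 and 12 nM quinpirole for 30 min at room temperature, in the presence of 0.1 mM Ro20-1724.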

[16] = G protein-coupled receptor (GPCR) small molecule agonists, calcium flux assay: HEK293 wild type cell line counter screen (AID 1920065)
Outline: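 Counter-screen of the Tox21 10K library for non-specific calcium release: dye-loaded cells received compounds in DMSO and were monitored by kinetic fluorescence (480/540 nm, 3 min). Fifteen concentrations, run in triplicate.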

[17] = p53 small molecule agonists, cell-based qHTS assay with human liver microsomes (AID 1963577); also: potency is read from the fitted curve at half-maximal effect;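 as to activation: p53 response element beta-lactamase reporter cells with liver microsomes plus NADPH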
Outline: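 16 h, 37 C exposure of p53RE-bla cells to compounds with human liver microsomes and NADPH (0.5 mg/mL final each); detection via LiveBLAzer mixture, 2 h dark at room temperature.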

[18] = p53 small molecule agonists, cell-based qHTS assay with rat liver microsomes (AID 1963578)
Outline: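 With rat liver microsomes and NADPH present (0.5 mg/mL final each), p53RE-bla cells are treated with compound for 16 h at 37 C. LiveBLAzer detection mixture is then applied for 2 h at room temperature in the dark.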

[19] = p53 small molecule agonists, cell-based qHTS assay (AID 1963582; active = well fitted activation curve with a large enough effect in the signal ratio in the repeat runs, not every such curve was filed as active; the % refers to the signal ratio)
Outline: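 Quantitative HTS in p53RE-bla cells: after a 5 h settling period, compounds delivered in DMSO were left on cells for 16 h at 37 C, and reporter induction was measured as fluorescence following 2 h substrate loading.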

[20] = target: Muscarinic acetylcholine receptor M1 (Homo sapiens) (UniProt P11229); experiment: Cholinergic receptor muscarinic 1 (CHRM1) small molecule antagonists, cell-based qHTS assay (AID 1963588); also: nearly all actives have a fitted effect of over 40% in size; also: potency is read from the fitted curve at half-maximal effect
Outline: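 CHRM1-CHO calcium-flux assay, antagonist mode. Cells were seeded 18 h, dye-loaded 1 h at 37 C and given compound for 5 min at RT, then acetylcholine was added at 50nM. FDSS fluorescence was read 3 min; 15 concentrations, three runs.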

Sequence of Beta-2 adrenergic receptor (Homo sapiens) (P07550 whole entry, looked up): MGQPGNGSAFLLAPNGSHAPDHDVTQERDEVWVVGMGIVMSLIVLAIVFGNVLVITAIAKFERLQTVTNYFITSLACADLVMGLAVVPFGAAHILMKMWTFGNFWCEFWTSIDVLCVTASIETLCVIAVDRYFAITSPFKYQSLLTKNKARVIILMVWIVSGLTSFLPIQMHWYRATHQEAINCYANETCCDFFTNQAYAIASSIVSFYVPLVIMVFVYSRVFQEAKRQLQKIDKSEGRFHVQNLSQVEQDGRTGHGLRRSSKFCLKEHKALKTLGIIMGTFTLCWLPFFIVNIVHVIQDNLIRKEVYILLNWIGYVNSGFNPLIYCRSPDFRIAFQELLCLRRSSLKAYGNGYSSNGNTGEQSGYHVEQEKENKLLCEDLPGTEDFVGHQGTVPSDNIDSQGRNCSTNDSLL
Sequence of D(2) dopamine receptor (Homo sapiens) (P14416 whole entry, looked up): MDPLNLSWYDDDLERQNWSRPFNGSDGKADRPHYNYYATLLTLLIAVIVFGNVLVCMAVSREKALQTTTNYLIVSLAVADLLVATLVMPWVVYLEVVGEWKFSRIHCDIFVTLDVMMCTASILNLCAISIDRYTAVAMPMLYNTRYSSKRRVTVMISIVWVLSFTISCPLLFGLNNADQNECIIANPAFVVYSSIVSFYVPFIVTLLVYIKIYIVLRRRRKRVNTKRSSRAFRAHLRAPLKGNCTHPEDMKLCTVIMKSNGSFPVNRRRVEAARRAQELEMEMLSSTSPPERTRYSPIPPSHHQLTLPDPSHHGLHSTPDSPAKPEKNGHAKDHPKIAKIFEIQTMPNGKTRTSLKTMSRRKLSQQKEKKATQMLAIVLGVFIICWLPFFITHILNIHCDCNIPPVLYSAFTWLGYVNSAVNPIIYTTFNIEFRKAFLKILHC
Sequence of Gonadotropin-releasing hormone receptor (Homo sapiens) (P30968 whole entry, looked up): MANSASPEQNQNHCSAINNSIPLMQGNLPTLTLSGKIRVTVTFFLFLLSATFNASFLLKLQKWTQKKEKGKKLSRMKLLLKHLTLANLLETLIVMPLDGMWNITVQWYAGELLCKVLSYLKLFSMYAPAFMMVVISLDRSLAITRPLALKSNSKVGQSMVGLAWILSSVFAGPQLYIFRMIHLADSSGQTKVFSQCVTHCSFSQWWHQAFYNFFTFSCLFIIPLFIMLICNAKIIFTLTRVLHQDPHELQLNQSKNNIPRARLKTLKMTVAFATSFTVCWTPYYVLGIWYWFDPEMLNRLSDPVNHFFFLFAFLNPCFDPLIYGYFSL
Sequence of Muscarinic acetylcholine receptor M1 (Homo sapiens) (P11229 whole entry, looked up): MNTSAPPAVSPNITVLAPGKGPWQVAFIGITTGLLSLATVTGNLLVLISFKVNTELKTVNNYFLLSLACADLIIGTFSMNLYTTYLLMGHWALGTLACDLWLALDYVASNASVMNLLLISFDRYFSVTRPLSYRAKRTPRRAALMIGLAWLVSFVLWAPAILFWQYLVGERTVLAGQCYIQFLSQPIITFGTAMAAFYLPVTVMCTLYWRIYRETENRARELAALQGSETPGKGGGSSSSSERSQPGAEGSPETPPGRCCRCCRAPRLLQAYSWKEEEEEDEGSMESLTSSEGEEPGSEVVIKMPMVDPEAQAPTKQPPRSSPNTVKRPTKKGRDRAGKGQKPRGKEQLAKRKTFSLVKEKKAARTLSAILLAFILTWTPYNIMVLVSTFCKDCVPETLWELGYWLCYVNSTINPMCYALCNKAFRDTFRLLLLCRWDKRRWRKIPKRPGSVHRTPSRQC
Sequence of 5-hydroxytryptamine receptor 2A (Homo sapiens) (P28223 whole entry, looked up): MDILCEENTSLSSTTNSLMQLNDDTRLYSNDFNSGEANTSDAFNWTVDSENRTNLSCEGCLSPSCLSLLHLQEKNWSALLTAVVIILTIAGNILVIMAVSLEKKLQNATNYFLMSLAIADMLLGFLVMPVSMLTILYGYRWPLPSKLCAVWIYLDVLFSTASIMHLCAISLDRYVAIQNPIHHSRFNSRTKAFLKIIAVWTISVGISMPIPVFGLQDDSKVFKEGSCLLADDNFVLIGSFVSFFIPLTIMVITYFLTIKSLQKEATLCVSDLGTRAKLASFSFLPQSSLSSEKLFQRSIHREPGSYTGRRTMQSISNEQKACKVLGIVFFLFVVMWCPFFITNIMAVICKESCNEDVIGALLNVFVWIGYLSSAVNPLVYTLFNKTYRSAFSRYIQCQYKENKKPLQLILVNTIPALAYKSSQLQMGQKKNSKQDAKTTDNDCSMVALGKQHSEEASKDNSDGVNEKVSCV

SMILES | Potency [1] | Potency [2] | Potency [3] | Potency [4] | Potency [5] | Potency [6] | Potency [7] | Potency [8] | Potency [9] | Potency [10] | Potency [11] | Potency [12] | Potency [13] | Potency [14] | Potency [15] | Potency [16] | Potency [17] | Potency [18] | Potency [19] | Potency [20]
O=S(=O)(O)OOS(=O)(=O)O | inactive | inactive | inactive | inactive | inactive | inactive | inactive | inactive | inactive | inactive | inactive | inactive | inactive | inactive | inactive | – | – | – | – | –
CN(C)NC(=O)CCC(=O)O | inactive | inactive | inactive | inactive | inactive | inactive | inactive | inactive | inactive | inactive | inactive | inactive | inactive | – | inactive | inactive | inactive | inactive | inactive | inactive
Nc1ccc([As](=O)(O)O)cc1 | inactive | inactive | inactive | inactive | inactive | – | inactive | inactive | inactive | inactive | inactive | inactive | inactive | inactive | inactive | inactive | inactive | inactive | inactive | inactive
CSc1nc(NC(C)C)nc(NC(C)C)n1 | inactive | inactive | inactive | inactive | inactive | – | inactive | inactive | inactive | inactive | inactive | inactive | inactive | inactive | inactive | inactive | inactive | inactive | inactive | inactive
CCCC[N+]1(C)CCCC1 | inactive | inactive and 54.8 µM (active) | inactive | inactive | inactive | inactive | inactive | inactive | – | inactive | inactive | inactive | inactive | – | – | inactive | – | inactive | – | inactive and 5.98 µM (active) and 4.27 µM (active)
NC(=O)c1cc([N+](=O)[O-])cc([N+](=O)[O-])c1 | inactive | inactive | inactive | inactive | inactive | inactive | inactive | inactive | inactive | inactive | inactive | inactive | – | inactive | inactive | – | inactive | inactive | inactive | 460 nM (active)
CCCCCCCCOC(=O)c1ccccc1C(=O)OCCCCCCCC | inactive | inactive | inactive | inactive | inactive | – | inactive | inactive | inactive | inactive | inactive | inactive | inactive | inactive | inactive | inactive | – | inactive | inactive | inactive
Oc1ccc(Cl)cc1Cc1ccccc1 | 43.3 µM (active) and 31 µM (active) | 22 µM (active) and inactive | – | inactive and 41.3 µM (active) | 45.7 µM (active) and inactive | inactive | inactive | 44.2 µM (active) and inactive | inactive | inactive | inactive | 61.9 µM (active) and inactive | inactive | inactive | inactive | inactive | inactive | inactive | inactive | inactive
CCOC(=O)c1cncn1C(C)c1ccccc1 (centres undefined) | inactive | inactive | inactive | inactive | inactive | inactive | inactive | inactive | inactive | inactive | inactive | inactive | inactive | inactive | inactive | inactive | inactive | – | inactive | inactive
COP(=S)(OC)SCn1nnc2ccccc2c1=O | inactive | 53.4 µM (active) and 68.6 µM (active) | inactive | inactive | inactive | inactive | inactive | inactive | inactive | inactive | inactive | – | inactive | inactive | inactive | inactive | 12.6 µM (active) | – | inactive | inactive
O=[N+]([O-])c1cc([As](=O)(O)O)ccc1O | inactive | inactive | inactive | – | inactive | inactive | – | – | – | inactive | – | inactive | inactive | inactive | inactive | inactive | inactive | inactive | inactive | –
CC(C)C(C)(N)C#N (centres undefined) | inactive | inactive | inactive | – | inactive | inactive | inactive | inactive | inactive | inactive | inactive | inactive | – | inactive | inactive | inactive | inactive | inactive | inactive | inactive
CCCCCCCCCCCCCCCC[N+](C)(C)C | 61.1 µM (active) and 5.96 µM (active) | inactive | 13.3 µM (active) and 30.9 µM (active) and 12 µM (active) | inactive | inactive | inactive | inactive | 18.8 µM (active) and 38.9 µM (active) | – | – | – | inactive | inactive | inactive | inactive | inactive | – | – | – | 2.03 µM (active) and 840 nM (active)
c1ccc2c(c1)CCCC2 | inactive | inactive | inactive | inactive | inactive | inactive | inactive | inactive | inactive | inactive | inactive | inactive | inactive | inactive | inactive | – | inactive | inactive | inactive | inactive
O=C1CCCN1 | inactive | inactive | inactive | inactive | inactive | – | inactive | inactive | 49.5 µM (active) and inactive | – | inactive | inactive | inactive | inactive | inactive | inactive | – | – | – | inactive

Source: PubChem BioAssay (Tox21)
